A selection: hits, their analogues and other compounds. The true share with any hit is near 13%.
Sfp inh – qHTS Assay for Inhibitors of Bacillus subtilis Sfp phosphopantetheinyl transferase (PPTase) | Biochemical Sfp PPTase activity, qHTS | Potency, µM, without a hit: largest response in the series, negative = inhibition, hits mostly inhibitors | actives 3.5% (n = 310,000) | AID 1490, 2009;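 also: the enzyme is Sfp with the accession as filed and its product quenches rhodamine fluorescence; potency is read from the fitted curve at half-maximal effect; 0% = enzyme reaction without inhibitor and -100% = no enzyme wells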
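Reaction rates are the 30-min fluorescence difference (ex 525, em 598 nm) in wells containing 15 nM Sfp, 5 uM rhodamine-CoA and 12.5 uM BHQ-2-YbbR at pH 7.6 with 10 mM MgCl2.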
LMNA splice mod – qHTS Assay for Modulators of Lamin A Splicing | Potency, µM (titrated, usually from 46.1 µM), for inactives: top-dose ratio change, negative = inhibition, hits mostly inhibitors | actives 0.01% (n = 200,000) | HeLa LMNA splicing GFP/RFP minigene ratio, 48 h; active = well fitted inhibition curve with a large enough effect in the signal ratio, with a control signal flat, not every such curve was filed as active; inconclusive = small, poorly fitted or top-dose-only effect, or effect the other way, or a change in a side signal; the % refers to the signal ratio; also: potency is read from the fitted curve at half-maximal effect; % is scaled to controls: 0 for no effect and ±100 for the full control effect
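Read-out is the ratio of GFP to DsRed2 object intensity, acquired by 488 nm laser-scanning cytometry on HeLa lamin A-EGFP minigene reporter cells. Compound incubation 48 hrs at 37 °C in Opti-MEM with 2% FBS; DMSO 0.5% final.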
G9a inh – qHTS Assay for Inhibitors of Histone Lysine Methyltransferase G9a. Histone-lysine N-methyltransferase EHMT2 (Homo sapiens), Q96KQ7. G9a H3K9 monomethylation, AlphaScreen, 2 h. Potency, µM (series often up to 102 µM), for inactives: at the highest dose activity, negative = inhibition, hits mostly inhibitors. actives 8.8% (n = 350,000). AID 504332, 2011; also: potency is read from the fitted curve at half-maximal effect; % is scaled to controls: 0 for no effect and ±100 for the full control effect; nearly all actives have a fitted effect of over 75% in size
Target sequence (Q96KQ7 913-1193 limits assumed): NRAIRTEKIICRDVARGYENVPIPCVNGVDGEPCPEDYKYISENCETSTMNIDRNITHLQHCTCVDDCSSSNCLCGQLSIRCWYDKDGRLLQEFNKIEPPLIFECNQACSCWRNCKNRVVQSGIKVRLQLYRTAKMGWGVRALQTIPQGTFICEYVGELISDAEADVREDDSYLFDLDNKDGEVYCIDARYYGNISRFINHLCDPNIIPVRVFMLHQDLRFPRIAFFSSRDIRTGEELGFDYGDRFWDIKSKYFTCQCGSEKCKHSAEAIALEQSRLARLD
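Methyltransferase reactions run at room temperature for 2 h (20 nM enzyme, 500 nM biotin-H3K9 peptide, 20 uM SAM) after a 15 min compound preincubation; product detected by AlphaScreen beads and anti-H3K9me1 antibody.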
miR-21 act – qHTS Assay for Modulators of miRNAs and/orActivators of miR-21; HeLa miR-21 FLuc reporter, luciferase, 48 h; Potency, µM (top dose mostly 38.3 µM), inactives show top-dose activity change, positive = activation, most hits filed as activators; 340,000 tested, under 10 active;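 also: % of control where 0% means no effect; miR-21 action dims this reporter so a rising signal means less miR-21 action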
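HeLa cells stably expressing CMV-driven firefly luciferase with a downstream miR-21 binding sequence, endogenously expressing miR-21, were treated with titrations (up to about 40uM final) for 48 hours at 37 degree Celsius. Luciferase luminescence was read after lysis.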
ALDH1A1 inh – qHTS Assay for Inhibitors of Aldehyde Dehydrogenase 1 (ALDH1A1); Aldehyde dehydrogenase 1A1 (Homo sapiens), P00352; Purified ALDH1A1, NADH fluorescence, propionaldehyde substrate; Potency, µM (doses to about 75.3 µM), for the others: at the highest dose activity, negative = inhibition, hits mostly inhibitors; actives 7.3% (n = 220,000); active = well fitted inhibition curve with a large enough effect, not every such curve was filed as active; inconclusive = small, poorly fitted or top-dose-only effect, or another doubt; inactive = no such curve, though single readings can be large or run the other way;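 also: potency is read from the fitted curve at half-maximal effect; plate controls were no enzyme wells and a reference inhibitor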
KDM4E inh – qHTS Assay for Inhibitors of Human Jumonji Domain Containing 2E (JMJD2E); actives 1.6% (n = 230,000); JMJD2E catalytic domain, FDH-coupled NADH fluorescence (FDH is formaldehyde dehydrogenase); Potency, µM (highest dose often 57.1 µM), for inactives: top-dose activity change, negative = inhibition, usual class: inhibitors; active = well fitted inhibition curve with a large enough effect, not every such curve was filed as active; inconclusive = small, poorly fitted or top-dose-only effect, or another doubt; inactive = no such curve, though single readings can be large or run the other way;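 also: potency is read from the fitted curve at half-maximal effect; 0% = wells with enzyme and -100% = buffer wells without enzyme; nearly all actives have a fitted effect of over 50% in size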
Target sequence (B2RXH2 1-337 limits assumed): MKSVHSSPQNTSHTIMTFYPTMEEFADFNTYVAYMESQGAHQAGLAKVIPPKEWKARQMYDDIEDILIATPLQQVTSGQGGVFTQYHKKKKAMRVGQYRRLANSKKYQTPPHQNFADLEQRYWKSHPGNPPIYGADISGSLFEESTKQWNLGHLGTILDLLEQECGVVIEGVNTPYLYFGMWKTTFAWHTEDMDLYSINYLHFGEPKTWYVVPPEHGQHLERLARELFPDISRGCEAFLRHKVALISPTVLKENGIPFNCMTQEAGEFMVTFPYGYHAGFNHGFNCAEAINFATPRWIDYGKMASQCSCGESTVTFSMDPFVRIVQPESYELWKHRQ
* marks the source's active call; other numbers are inactive results; ? = inconclusive; . = no result shown; [ ] = dose if it differs, or a comment. Unless noted, calls follow the shape of the dose curve; as a rule, active = well fitted curve in the direction sought with a large enough effect; inconclusive = small, poorly fitted or top-dose-only effect, or another doubt; inactive = no such curve, though single readings can be large; an effect the other way counts as inactive or inconclusive.

SMILES	Sfp inh	LMNA splice mod	G9a inh	miR-21 act	ALDH1A1 inh	KDM4E inh
O=C(NCCSc1ccccc1)c1cncc(Br)c1	3%	5%	4%	-55%	25µM*	1%
S=c1nc(-c2ccccc2Br)[nH][nH]1	-12%	-3%	0.79µM*	-14%	10µM*	14µM*
CC(C)(CO)NC(=O)c1ccc2nc(Cc3cccc(Cl)c3)oc2c1	8%	.	32%	-57%	.	.
CCOC(=O)C1CCN(C(c2ccc(OCC)cc2)c2c(O)cc(C)n(CCOC)c2=O)CC1 (stereo not given)	.	-19%[46 µM]	?	-1%	.	.
COc1ccc(-c2nc(C)c(CCNS(=O)(=O)c3cc(C)c(C)cc3C)s2)cc1	.	?	-2%[59 µM]	13%	.	.
Cc1csc(SC(C)c2nc3scc(-c4ccccc4)c3c(=O)[nH]2)n1 (stereo not given)	0%	.	-3%[12.7 µM]	10%	.	-14%
CCN(CC)CCN(C(=O)c1ccc2c(c1)CCCC2)c1nc2ccc(OC)cc2s1	79µM*	.	45µM*	-4%	.	.
CCOC(=O)c1c(NC(=O)COC(=O)/C=C/c2ccco2)sc2c1CC(C)(C)NC2(C)C	.	.	16µM*	.	.	.
Cc1cc2oc(=O)cc(CSc3nc(N)cc(N)n3)c2cc1C(C)C	-8%	0%	-22%	-12%	18µM*	12%
COC(=O)c1ccc(CNC(=O)c2c3c(nc4ccccc24)CCN(Cc2ccccc2)C3)cc1	-11%	2%	?	-3%	?	-12%
CCOc1ccc(NS(=O)(=O)c2cc(C(=O)N(CC)CC(=O)NCc3cccs3)ccc2C)cc1	.	.	-32%	.	.	.
CN(C)c1ccc(-c2nc(-c3ccncc3)no2)cc1[N+](=O)[O-]	.	.	-29%[59 µM]	-1%	.	.
NS(=O)(=O)c1ccc(NC(=O)CN2CCCN(S(=O)(=O)c3ccc(F)cc3)CC2)cc1	-2%	.	-37%	-1%	?	-1%
CC(NC(=O)CCn1c(=S)[nH]c2ccsc2c1=O)c1ccccc1 (stereo not given)	11%	?	28µM*	-4%	1%	-6%
CC(C)NC[C@H]1CCc2cc(CO)c([N+](=O)[O-])cc2N1	23%	-15%	3%[21.5 µM]	.	19%[20.9 µM]	-2%[25.5 µM]
COc1cc(C(C(=O)NC2CCCCC2)N(C(=O)Cc2c[nH]c3ccccc23)c2ccccc2C)cc(OC)c1OC (stereo not given)	-5%	6%	40µM*	-5%	9%	-2%
Brc1ccc(-c2nn3c(-c4ccccn4)nnc3s2)o1	8.9µM*	?	20µM*	-19%	?	-23%
CC(C)c1ccc(NC(=O)CSc2nc3ccccc3nc2N2CCCC2)cc1	6%	.	77%	-8%	.	.
CCOc1ccc(N=C(NN)c2ccc3ccccc3n2)cc1	14µM*	?	13µM*	12%	?	?
CCn1c(-c2cccn(Cc3ccccc3)c2=O)n[nH]c1=S	19%	20%[46 µM]	32µM*	-2%	-3%	-4%
O=C(Nc1nccs1)C(Br)C(Br)c1ccccc1 (stereo not given)	50µM*	.	3.5µM*	-10%	.	.
Cc1ccc(Nc2nc(-c3c(C)nc4ncccn34)cs2)cc1	50µM*	?	40µM*	16%	?	?
CCCS(=O)(=O)N1CC(=O)N(c2ccc(Cl)cc2)C(C)(C(=O)NC2CCCC2)C1 (stereo not given)	.	15%[46 µM]	0%[59 µM]	-2%	.	.
CCOC(=O)Cn1c(=O)n(C2CCCCC2)c2nc(-c3ccc(C(C)C)cc3)nc(C(N)=O)c21	.	11%[46 µM]	-2%[59 µM]	-1%	.	.
CCN1CCOC(=O)C1CC(=O)Nc1ccccc1C(F)(F)F (stereo not given)	.	.	2.2µM*	-5%	.	.
SMILES	Sfp inh	LMNA splice mod	G9a inh	miR-21 act	ALDH1A1 inh	KDM4E inh
CNC(=O)N(O)C1N(/N=C/c2cc(Br)ccc2O)C(=S)SC1(C)C (stereo not given)	79µM*	.	16%	-11%	.	.
O=C(CCCCn1c(=O)c2ccccc2n(CC(=O)Nc2ccc(F)cc2F)c1=O)NCCc1ccccc1	.	.	-12%[59 µM]	-2%	.	.
Cc1ccccc1C1C(C#N)=C2NC(=O)c3c(sc4c3CCCCC4)N2C2=C1C(=O)CC(C)(C)C2 (stereo not given)	3%	-5%	21%	-2%	4%	6%
Nc1c(C(=O)N2CCCCC2)sc(=S)n1-c1ccccc1	-84%	-24%	?	-13%	1.4µM*	?
CCn1c(=O)n(CC)c2cc(N3CCCC3)c(NC(=O)c3ccc(C)c([N+](=O)[O-])c3)cc21	-24%	.	8.9µM*	-3%	.	.
Cc1cc(C(=O)c2ccc(Cl)cc2)c(NC(=O)CCl)s1	-16%	?	?	0%	0.89µM*	-5%
COc1cccc(OCC(=O)Nc2ccccc2C(=O)Nc2ccc(C(=O)O)cc2)c1	10%	.	.	-1%	.	.
COc1ccc([N+](=O)[O-])cc1N(CC(=O)N1CCN(Cc2ccccc2)CC1)S(C)(=O)=O	10%	.	24%	-1%	.	.
Cc1cc(C)c(Cn2c(=O)n(-c3ccccc3Cl)c(=O)c3c(C)c(C(=O)N(C)C)sc32)c(C)c1	.	6%[46 µM]	6%[59 µM]	3%	.	.
CC(=O)OCCCCCCCCCCC[N+]1(C)CCCCC1	4%	?	45µM*	-1%	15%	-9%
CCOc1cc(C2c3c(-c4cc(C)ccc4O)n[nH]c3C(=O)N2CCCOC(C)C)ccc1O (stereo not given)	.	.	-23%[59 µM]	1%	.	.
CC(=O)Nc1ccc(S(=O)(=O)c2cc(O)ccc2O)cc1	-22%	.	13µM*	-5%	.	.
CCOC(=O)c1c(NC(=O)COC(=O)Cn2c(C)nc3ccccc32)sc2c1CCCC2	32µM*	-4%	10%[59 µM]	-12%	?	-10%
COc1ccccc1NC(=O)C1=C(C)Nc2nnnn2C1c1ccccn1 (stereo not given)	16%	?	4%[12.7 µM]	-1%	13µM*	3%
c1cc2c(cc1C1CCCCC1)c1c3n2CCN=C3CCC1	79µM*	?	?	0%	-6%	-22%
O=C(CSc1nc2c([nH]c3ccccc32)c(=O)n1-c1ccc(Cl)cc1)NC1CCCCC1	.	?	5%[59 µM]	-8%	.	.
COc1cc(-c2nc(-c3cccc(Cl)c3)c(-c3ccccc3)[nH]2)cc(OC)c1OC	.	.	3%[59 µM]	?	.	.
Cc1cc(Nc2cccc(Cl)c2C)n2nc(Cc3ccccc3)nc2n1	.	.	18%[59 µM]	8%	.	.
Cc1ccc(-c2ccc(CCC(=O)O)n2CC(=O)O)cc1	71µM*	5%	2%[12.7 µM]	-3%	?	-8%
CC(=O)OCC(=O)Nc1ccc(C(C)=O)cc1	5%	3%[0.0737 µM]	35%[0.501 µM]	3%	?	0%
Cc1cccc(-n2c(=O)c3ccccc3n3c(=S)[nH]nc23)c1C	8%	.	1.1µM*	0%	.	.
CNC(=S)NNc1nncc2ccccc12	22µM*	?	2.5µM*	-10%	?	-14%

Bioassay records from PubChem.
